Results reported in the supplement of paper PMC13380429.

System: Vero E6 infected with SARS-CoV-2
Assay: inhibition of SARS-CoV-2 cytopathic effect; higher = more antiviral protection, active = above 15
Conditions: 48 h

Measured: inhibition of SARS-CoV-2 cytopathic effect

O=[N+]([O-])c1c(Nc2cc(F)cc(Cl)c2)ccc2nonc12
inactive: 1 nM 1.7% | 8.33 nM 2.32% | 100 nM 1.45% | 833.33 nM -0.1% | 10000 nM 2.66%

CCCN(CCC)C(=O)C(CCC(=O)OCCCN1CCN(CCOC(=O)Cc2c(C)n(C(=O)c3ccc(Cl)cc3)c3ccc(OC)cc23)CC1)NC(=O)c1ccccc1 (stereo not given) [proglumetacin]
inactive: 1 nM -3.43% | 8.33 nM -2.43% | 100 nM -2.86% | 833.33 nM -4.91% | 10000 nM -12.6%

CC(SC(=O)c1cccs1)C(=O)NCC(=O)O (stereo not given) [stepronin]
inactive: 1 nM 2.01% | 8.33 nM -0.48% | 100 nM 1.48% | 833.33 nM 0.5% | 10000 nM -1.74%

COc1cc2c(NC3CCN(C(C)C)CC3)nc(N3CCC(F)(F)CC3)nc2cc1OCCCN1CCCC1
active: 10000 nM 68.5%
inactive: 1 nM -0.61% | 8.33 nM 0.14% | 100 nM 3.08% | 833.33 nM 0.9%

CC[C@@]1(O)C(=O)OCc2c1cc1n(c2=O)Cc2cc3c(CN(C)C)c(O)ccc3nc2-1 [topotecan]
inactive: 1 nM 0.54% | 8.33 nM 1.66% | 100 nM -1.53% | 833.33 nM -6.88% | 10000 nM -15.3%

C1Cc2[nH]nc(-c3nn[nH]n3)c2C1
inactive: 1 nM -1.32% | 8.33 nM -1.1% | 100 nM -1.82% | 833.33 nM -3.19% | 10000 nM 2.43%

Brc1c(NC2=NCCN2)ccc2nccnc12 [brimonidine]
inactive: 1 nM 4.55% | 8.33 nM 0.66% | 100 nM 0.75% | 833.33 nM 2.72% | 10000 nM 0.94%

C[C@@H]1CCC[C@H](C)N1NC(=O)c1ccc(Cl)c(S(N)(=O)=O)c1 [clopamide]
inactive: 1 nM -1.53% | 8.33 nM 2.77% | 100 nM 0.22% | 833.33 nM 5.88% | 10000 nM -2.61%

O=C(O)CC1CC(c2ccccc2)=NO1 (stereo not given)
inactive: 1 nM -0.73% | 8.33 nM 0.07% | 100 nM -0.78% | 833.33 nM 2.86% | 10000 nM 0.36%

CNC(=O)c1ccccc1Nc1nc(Nc2ccc(N3CCOCC3)cc2OC)ncc1Cl
inactive: 1 nM -0.14% | 8.33 nM -2.52% | 100 nM -2.14% | 833.33 nM -3.76% | 10000 nM -10.9%

O=C(Nc1cccc(C(F)(F)F)c1)Nc1cc(S(=O)(=O)NC2CC2)ccc1-c1ccsc1
inactive: 1 nM -0.22% | 8.33 nM -0.85% | 100 nM 0.27% | 833.33 nM 0.38% | 10000 nM 0.46%

CC[C@@H](CO)NC(=O)[C@@H]1C=C2c3cccc4c3c(cn4C)C[C@H]2N(C)C1 [methysergide]
inactive: 1 nM -0.52% | 8.33 nM 0.46% | 100 nM 0.82% | 833.33 nM 1.51% | 10000 nM 0.92%

O[C@H]([C@H](O)[C@@H]1CO1)[C@H]1CO1 [dianhydrogalactitol]
inactive: 1 nM -0.61% | 8.33 nM -1.52% | 100 nM -3.41% | 833.33 nM 0.41% | 10000 nM 2.5%

NC/C(=C/F)CCc1ccc(F)cc1 [mofegiline]
inactive: 1 nM 3.65% | 8.33 nM 2.09% | 100 nM 1.29% | 833.33 nM -1.58% | 10000 nM -3.87%

CC(=O)N1CCC(C(=O)N(CCCN2CCC(Cc3ccc(C(N)=O)cc3)CC2)c2ccc(C)c(Cl)c2)CC1
inactive: 1 nM 0.74% | 8.33 nM -0.02% | 100 nM -0.6% | 833.33 nM 0.17% | 10000 nM 2.52%

N#C/C(=C\c1cccn1S(=O)(=O)c1cccc([N+](=O)[O-])c1)S(=O)(=O)c1ccc(F)cc1
inactive: 1 nM -0.59% | 8.33 nM -0.34% | 100 nM -0.6% | 833.33 nM -2% | 10000 nM -0.73%

COc1c2occc2c(OC)c2c(=O)cc(C)oc12 [khellin]
inactive: 1 nM 3.97% | 8.33 nM -0.75% | 100 nM -0.95% | 833.33 nM -3.54% | 10000 nM -0.89%

CC(=O)O[C@H]1Cc2ccccc2N(C(N)=O)c2ccccc21 [eslicarbazepine-acetate]
inactive: 1 nM 3.04% | 8.33 nM -0.54% | 100 nM 1.48% | 833.33 nM 0.03% | 10000 nM 1.45%

Cc1cc(C#N)cc(C)c1Oc1nc(Nc2ccc(C#N)cc2)nc(N)c1Br [etravirine]
inactive: 1 nM -0.95% | 8.33 nM -0.81% | 100 nM -2.15% | 833.33 nM -5.24% | 10000 nM -2.04%

c1ccc2nc(C3=NCCN3)cnc2c1
inactive: 1 nM 2.54% | 8.33 nM 1.85% | 100 nM 1.24% | 833.33 nM 4.82% | 10000 nM 2.03%

C=CC1=C(C(=O)O)N2C(=O)[C@@H](NC(=O)/C(=N\O)c3csc(N)n3)[C@H]2SC1 [cefdinir]
inactive: 1 nM 1.85% | 8.33 nM 2.62% | 100 nM 2.17% | 833.33 nM -0.24% | 10000 nM 0.66%

N[C@@H](CCNCc1ccc(Cl)cc1)C(=O)N1CCCCC1
inactive: 1 nM 0.82% | 8.33 nM -0.55% | 100 nM -2.08% | 833.33 nM -1.49% | 10000 nM -1.28%

Cc1nc(-c2cn3c(n2)-c2ccc(-c4cnn(C(C)(C)C(N)=O)c4)cc2OCC3)n(C(C)C)n1 [taselisib]
inactive: 1 nM 3.71% | 8.33 nM 1.62% | 100 nM -1.05% | 833.33 nM -1.92% | 10000 nM -8.91%

CC1=C(C(=O)Nc2cc3cn[nH]c3cc2F)C(c2ccc(C(F)(F)F)cc2)CC(=O)N1 (stereo not given)
inactive: 1 nM 1.8% | 8.33 nM -1.07% | 100 nM 1.5% | 833.33 nM -0.29% | 10000 nM -5.1%

CCC(CC)C(c1ccc(Nc2nc3ccccc3s2)cc1)n1cncn1 (stereo not given) [talarozole]
inactive: 1 nM 3.05% | 8.33 nM 0.68% | 100 nM 0.42% | 833.33 nM 1.31% | 10000 nM 4.15%

COc1ccc(CCN(C)CCCN2CCc3cc(OC)c(OC)cc3CC2=O)cc1OC [zatebradine]
inactive: 1 nM 0.14% | 8.33 nM 1.94% | 100 nM 1.29% | 833.33 nM 0.25% | 10000 nM -2.07%

COc1ccc2c(O[C@@H]3C[C@H]4C(=O)N[C@]5(C(=O)NS(=O)(=O)C6CC6)C[C@H]5/C=C\CCCCN(C)C(=O)[C@@H]4C3)cc(-c3nc(C(C)C)cs3)nc2c1C [simeprevir]
inactive: 1 nM -0.41% | 8.33 nM 3.7% | 100 nM 2.68% | 833.33 nM -2.31% | 10000 nM 2.37%

O=C(/C=C/c1ccccc1)NCCO [brolitene]
inactive: 1 nM -0.76% | 8.33 nM -1.09% | 100 nM -0.6% | 833.33 nM -2.74% | 10000 nM 1.92%

CCC[C@@H]1C[C@@H](C(=O)N[C@@H]([C@H]2O[C@H](SC)[C@H](O)[C@@H](O)[C@H]2O)[C@@H](C)O)N(C)C1 [lincomycin]
inactive: 1 nM 1.22% | 8.33 nM 2.66% | 100 nM -0.29% | 833.33 nM -1.24% | 10000 nM -1.36%

CCCCCCCCCCCCCCCC[N+](C)(C)Cc1ccccc1 [benzyldimethylhexadecylammonium]
inactive: 1 nM 2.1% | 8.33 nM 0.11% | 100 nM -1.57% | 833.33 nM -0.97% | 10000 nM -13.2%

Nc1nc2c(ncn2COC(CO)CO)c(=O)[nH]1 [ganciclovir]
inactive: 1 nM 0.29% | 8.33 nM 0.09% | 100 nM 2.75% | 833.33 nM -1.42% | 10000 nM -1.71%

CC(C)(CO)Cc1cc(C(C)(C)C)c(O)c(C(C)(C)C)c1
inactive: 1 nM -1.21% | 8.33 nM -2.15% | 100 nM 1.59% | 833.33 nM 4.34% | 10000 nM -0.79%

O[C@@H]1[C@H](O)[C@@H](CCl)O[C@H]1n1cnc2c(NC3CC4CCC3C4)ncnc21 (mixture of isomers) [5'-chloro-5'-deoxy-ENBA-(+/-)]
inactive: 1 nM -4.47% | 8.33 nM -2.02% | 100 nM 0.3% | 833.33 nM 3.77% | 10000 nM -3.73%

CN[C@@H]1[C@H](O[C@H]2[C@H](O[C@H]3[C@H](O)[C@@H](O)[C@H](NC(=N)N)[C@@H](O)[C@@H]3NC(=N)N)O[C@@H](C)[C@]2(O)CO)O[C@@H](CO)[C@H](O)[C@H]1O [dihydrostreptomycin]
inactive: 1 nM 0.2% | 8.33 nM -0.04% | 100 nM -0.21% | 833.33 nM 0.85% | 10000 nM -0.41%

OCCn1cc(-c2ccc3c(c2)CC/C3=N\O)c(-c2ccncc2)n1
inactive: 1 nM 8.04% | 8.33 nM 9.39% | 100 nM 8.46% | 833.33 nM 10.2% | 10000 nM 8.08%

Cc1nnc(C(C)C)n1C1C[C@H]2CC[C@@H](C1)N2CC[C@H](NC(=O)C1CCC(F)(F)CC1)c1ccccc1 (stereo in doubt) [maraviroc]
inactive: 1 nM -2.38% | 8.33 nM -1.45% | 100 nM 1.77% | 833.33 nM -0.21% | 10000 nM 2.92%

O=C(O)c1cc2ccccc2s1
inactive: 1 nM -0.94% | 8.33 nM -1.01% | 100 nM -0.94% | 833.33 nM -0.45% | 10000 nM 0.62%

CC(=O)NCCc1c[nH]c2ccccc12 [N-acetyltryptamine]
inactive: 1 nM 0.9% | 8.33 nM 2.35% | 100 nM 2.28% | 833.33 nM -0.38% | 10000 nM 2.53%

CC1(C)[C@@H]2C[C@@H](O)[C@@](C)(O)[C@H]1C2 [2,3-cis/exo-pinanediol]
inactive: 1 nM -0.96% | 8.33 nM 1.89% | 100 nM 2.23% | 833.33 nM -0.64% | 10000 nM 2.13%
